# Screens deposited in PubChem by National Center for Advancing Translational Sciences (NCATS).
# Shiga toxin inh – inhibitors of Shiga toxin in Vero cells; Vero cells, Shiga toxin protein synthesis inhibition reporter; inhibition, % at 38.7 µM; hit rate 9.2% among 290,000; AID 2315; in the data active = inhibition mostly above about 28%, no sharp cut-off; inactive = mostly below about 43%; note: 0% is about no effect
# CHX counter – counter-screen for Shiga toxin inhibitors: cycloheximide protein synthesis inhibition; cell reporter, cycloheximide protein synthesis inhibition counterscreen; max response, %; hit rate 12% among 300,000; in the data active = max response mostly above about 13%, no sharp cut-off; inactive = mostly below about 14%; note: read at 38.3 µM for the half of the compounds with a filed dose; 0% is about no effect
# LmPK inh – blocks Leishmania mexicana pyruvate kinase activity; Q27686; Potency, µM (highest dose often 57.5 µM), for the others: top-dose activity change, negative = inhibition, most hits filed as inhibitors; AID 1721; purified LmPK, Kinase-Glo ATP luminescence, 1 h; hit rate 0.37% among 290,000; note: potency is the fitted concentration of half-maximal effect; % is set by controls: 0 for no effect and ±100 for the full control effect
# Target sequence (Q27686 whole entry, looked up): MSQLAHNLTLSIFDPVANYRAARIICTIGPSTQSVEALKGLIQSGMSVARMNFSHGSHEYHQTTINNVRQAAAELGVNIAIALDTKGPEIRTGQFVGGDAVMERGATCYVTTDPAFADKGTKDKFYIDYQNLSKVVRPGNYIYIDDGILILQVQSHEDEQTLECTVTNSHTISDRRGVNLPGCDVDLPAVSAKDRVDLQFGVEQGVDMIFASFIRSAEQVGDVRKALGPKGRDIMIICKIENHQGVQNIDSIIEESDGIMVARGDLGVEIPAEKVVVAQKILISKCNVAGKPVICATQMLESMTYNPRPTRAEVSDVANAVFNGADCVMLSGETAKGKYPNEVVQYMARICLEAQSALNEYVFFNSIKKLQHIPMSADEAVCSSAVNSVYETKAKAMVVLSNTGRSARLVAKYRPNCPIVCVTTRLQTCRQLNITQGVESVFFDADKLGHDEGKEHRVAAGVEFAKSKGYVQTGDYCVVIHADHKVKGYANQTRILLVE
#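 0.1 nM LmPK, 0.5 mM PEP, 0.1 mM ADP; 50 mM imidazole pH 7.2, 7 mM MgCl2, 50 mM KCl; 1 h RT. Kinase-Glo luminescence readout, normalized to no-enzyme (full inhibition) and uninhibited wells.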
# Pf growth 48h – inhibits P. falciparum growth in the first generation, 48 h; AID 504832; P. falciparum luciferase growth in erythrocytes, 48 h; Potency, µM (series often up to 28.7 µM), inactives show at the highest dose activity change, negative = inhibition, usual class: inhibitors; hit rate 5.9% among 310,000; note: potency is the fitted concentration of half-maximal effect; % is set by controls: 0 for no effect and ±100 for the full control effect
#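 Cell-based growth assay: transgenic P. falciparum expressing firefly luciferase, cultured in red cells within RPMI 1640 containing 0.5% w/v Albumax, 24 mM bicarbonate and gentamycin. A drop in luciferase activity indicates inhibition.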
# Pf growth 96h – P. falciparum growth inhibition at 96 hour, primary screen for plastid delayed-death inhibitors; P. falciparum luciferase reporter growth, 96 h; Potency, µM (series often up to 28.7 µM), without a hit: at the highest dose activity change, negative = inhibition, usual class: inhibitors; hit rate 6.9% among 320,000; AID 504834; note: potency is the fitted concentration of half-maximal effect; % is set by controls: 0 for no effect and ±100 for the full control effect
#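 Parasite growth measured via integrated firefly luciferase reporter in P. falciparum. Infected erythrocytes at 2% hematocrit, 0.05% parasitemia final were treated 96 hours at 37 C under 5% CO2, and luminescence was read.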
# Active calls of the source: *; ? = inconclusive; . = no result shown; + = active, no number. A selection: hits, their analogues and other compounds. The true share with any hit is near 22%. Unless noted, calls come from the whole dose curve; as a rule, active = well fitted inhibition curve with a large enough effect; inconclusive = small, poorly fitted or top-dose-only effect, or another doubt; inactive = no such curve, though single readings can be large or run the other way.
SMILES,Shiga toxin inh,CHX counter,LmPK inh,Pf growth 48h,Pf growth 96h
COc1ccccc1NC(=O)c1cc([N+](=O)[O-])ccc1N1CCOCC1,1,5,-8%,-10%,?
CSc1ccccc1C(=O)NCCCn1ccnc1,-11,-1,-2%,17%,0%
COC(=O)C1=C(C)NC(C)=C(C(=O)OC(C)(C)CN(C)CCC(c2ccccc2)c2ccccc2)C1c1cccc([N+](=O)[O-])c1 (stereo not drawn),.,.,.,1.5µM*,3µM*
COCc1ccc(CN2CCc3c([nH]c4ccccc34)C2CC(C)C)o1 (stereo not drawn),8,1,10%,?,6.6µM*
Cc1ccc(NC(=O)CSc2n[nH]c(-c3cccnc3)n2)c(Br)c1,-8,-8,5%,25%,?
CC1(C)Cc2cccc(OCC(=O)OCC(=O)Nc3cccc(S(N)(=O)=O)c3)c2O1,-5,-4,0%,-6%,-8%
O=C(OCC(O)CO)c1ccccc1Nc1ccnc2cc(Cl)ccc12 (stereo not drawn),.,.,.,8.3µM*,?
N#CC1=C(N)N(c2ccc(Oc3ccccc3)cc2)C(=O)C1,-1,-2,5%,?,?
Cc1ccccc1NC(=O)COC(=O)c1ccccc1SCC(=O)N1CCCC1,-10,6,3%,14%,-14%
N#Cc1nc(-c2ccccc2F)oc1NCCc1ccccn1,-4,1,-3%,12%,?
CN(C)c1nc(-c2ccccc2)c2cc(Cl)ccc2n1,-4,-1,-3%,-14%,5%
O=C(Nc1ccccc1)N1CCCc2ccccc21,26*,13,3%,17%,?
CCN(CC)c1ccc(C(=S)NC2CCCCC2)cc1,76*,24*,0%,?,5%
CC1(C)CC(N2CCCC2)=CC(=[N+]2CCCCC2)C1,-7,3,2%,0.83µM*,?
O=C(CN(Cc1ccccc1)C(=O)CNS(=O)(=O)c1ccc(F)cc1)NCc1ccco1,-12,-4,2%,15%,15%
Cc1ccc(OC(C)C(=O)Nc2ccccc2C(=O)NCc2cccnc2)cc1C (stereo not drawn),-5,-4,1%,?,1%
COc1ccc(CCN(C)C(=O)c2cc(=O)c3ccccc3o2)cc1OC,18,20,9%,?,-3%
COC(=O)c1ccsc1NC(=O)CN1CCN(c2ncccn2)CC1,-20,-4,1%,12µM*,0%
CC(CC(=O)O)CC(=O)Nc1ccc(Br)cc1 (stereo not drawn),-16,-2,-2%,?,-21%
Cc1ccc(C2/C(=C(/O)c3cnn(-c4ccccc4)c3C)C(=O)C(=O)N2CCCN2CCOCC2)o1 (stereo not drawn),54*,34*,1%,111%,244%
Cc1ccc2nc(NCCN)c3ncc(C)n3c2c1,-9,-6,.,.,.
CC(=O)Nc1cccc(-c2nc3ccc(NC(C)=O)cc3s2)c1,78*,40*,-13%,60%,4%
COc1ccc(CC(=O)NNC(=S)NCC2CC2)cc1OC,-15,1,2%,-2%,15%
CC(C)c1ccc(NC(=O)c2csnn2)cc1,42*,30*,-15%,184%,.
Cc1ccccc1-c1cc(C(=O)Nc2nc3c(s2)CCCC3)c2ccccc2n1,43,11,-4%,?,?
SMILES,Shiga toxin inh,CHX counter,LmPK inh,Pf growth 48h,Pf growth 96h
COc1ccc(C2C3=C(CC(C)(C)CC3=O)N(C)C3=C2C(=O)CC(C)(C)C3)cc1OC,10,2,2%,16%,13µM*
CCNC(=O)CC1C(=O)N(c2ccc(C)cc2)C(=O)N1CCc1sccc1C (stereo not drawn),30,7,1%,-11%,-8%
Cc1ccccc1N1C(=O)c2sc3nc4c(c(=O)n3c2C1=O)CCC4,8,-3,?,?,?
COCC(=O)Nc1cc(C(=O)NCCc2ccccc2)ccc1Cl,74*,86*,4%,227%,219%
Cc1ccc(C(=O)NC(=S)Nc2cccc3nsnc23)cc1,-22,-2,8%,?,-17%
Clc1ccc(-n2ncc3c(N4CCCC4)ncnc32)cc1,120*,77*,-4%,279%,235%
NC(=O)c1ccccc1NC(=O)Nc1cccc(Cl)c1Cl,1,6,0%,11%,0%
CC1=CC(C)(C)Nc2ccc(OC(=O)CN3C(=O)c4cccc5cccc(c45)C3=O)cc21,56,10,-1%,7.4µM*,?
C/C(=N\NC(=O)c1nn(C)c(C)c1Br)c1ccc(NC(=O)c2ccccc2F)cc1,+,18*,0%,43%,23%
